Assay [1] is described as follows: ATG_CRE_CIS: Attagene CIS-FACTORIAL HepG2 Assay for human cAMP Responsive Element (CRE) binding protein 3 (AID 2282926). To be noted: HepG2 CRE cis-reporter, Attagene multiplexed mRNA; actives raise or lower the signal. The procedure, abridged:
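HepG2 cells transiently transfected with cis-element-driven multiple reporter transcription units; CRE reporter mRNA measured 24 h after dosing by RT-PCR, 6-FAM labelling, HpaI digestion and capillary electrophoresis. Bidirectional fit versus DMSO baseline.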

Assay [2] deals with CCAAT/enhancer-binding protein beta (Homo sapiens) (UniProt P17676). In words: ATG_C_EBP_CIS: Attagene CIS-FACTORIAL HepG2 Assay for human CCAAT/Enhancer Binding Protein (C/EBP) beta (AID 2282927). As to conditions: HepG2 Attagene cis-factorial transcription factor reporter; actives raise or lower the signal. The procedure, abridged: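 RT-PCR/capillary electrophoresis fluorescence of reporter mRNA, 24 h post-dose, in HepG2 cells carrying transfected cis-promoter reporter units. Bidirectional curve fitting against DMSO baseline captures gain or loss of signal.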

The nature of assay [3]: ATG_CMV_CIS: Attagene CIS-FACTORIAL HepG2 Assay for human CMV (Internal Marker) (AID 2282928).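 Also: endpoint acts as a background internal control marker rather than a target.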 As to conditions: HepG2 CMV promoter reporter, transcription factor profiling; actives raise or lower the signal. The procedure, abridged:
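Endogenous transcription factor activity read in HepG2 via transfected cis-promoter reporter units. After 24 h dosing, reporter mRNA measured by RT-PCR/capillary electrophoresis; gain or loss of signal fit relative to DMSO.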

A short description of assay [4]: ATG_DR4_LXR_CIS: Attagene CIS-FACTORIAL HepG2 Assay for human Liver X Receptor (LXR), DR4 submotif (AID 2282929). As to conditions: HepG2 Attagene DR4 cis-reporter, mRNA transcription; actives raise or lower the signal. Put shortly: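 After transient transfection with multiplexed cis-promoter reporter units, HepG2 cells received test chemicals for 24 h. Reporter mRNA induction, detected by fluorescence after RT-PCR and capillary electrophoresis, was scored relative to DMSO.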

Assay [5] is described as follows: ATG_AP_1_CIS: Attagene CIS-FACTORIAL HepG2 Assay for human Activator Protein 1 (AP-1) (AID 2282931). As to conditions: HepG2 Attagene cis-factorial AP-1 reporter mRNA; actives raise or lower the signal. The procedure, abridged:
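After 24 h incubation with test chemical, RNA from transfected HepG2 cells was reverse-transcribed, amplified, fluorescently labelled and digested before capillary electrophoresis. Reporters were driven by cis-regulatory promoters; activity fitted bidirectionally versus DMSO.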

The nature of assay [6]: ATG_BRE_CIS: Attagene CIS-FACTORIAL HepG2 Assay for human Bone Morphogenetic Protein (BMP) Response Element (BRE) (AID 2282933). As to conditions: HepG2 BMP response element reporter, Attagene transcription factor profiling; actives raise or lower the signal. The procedure, abridged:
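Gain- or loss-of-signal was derived by bidirectional fitting against DMSO controls. The signal came from reporter mRNA, measured by RT-PCR and capillary electrophoresis, in HepG2 cells transiently carrying multiple reporter units and dosed for 24 h.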

A short description of assay [7]: ATG_E_Box_CIS: Attagene CIS-FACTORIAL HepG2 Assay for human Enhancer Box (E-box) (AID 2282936). As to conditions: HepG2 E-box cis-reporter transcription, actives raise or lower the signal. The procedure, abridged: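 HepG2 cells transiently transfected with multiplexed cis-element reporter units sensing endogenous transcription factor activity; 24 h compound exposure. Reporter mRNA measured by RT-PCR, 6-FAM primer extension, HpaI digestion and capillary electrophoresis; bidirectional fit versus DMSO.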

Assay [8] is described as follows: ATG_M_19_CIS: Attagene CIS-FACTORIAL HepG2 Assay for M19 Transcription Factor (Internal Marker) (AID 2282939). As to conditions: HepG2 Attagene CIS-FACTORIAL M19 internal marker reporter; actives raise or lower the signal. Put shortly:
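Following a 24 h exposure, RNA from transfected HepG2 cells was reverse-transcribed, PCR-amplified with reporter-specific primers, end-labelled with 6-FAM and HpaI-digested before capillary separation. Values represent gain or loss versus DMSO.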

A short description of assay [9]: ATG_GATA_CIS: Attagene CIS-FACTORIAL HepG2 Assay for human GATA Binding Protein (AID 2282944). To be noted: HepG2 GATA cis-element reporter, Attagene multiplex mRNA; actives raise or lower the signal. The procedure, abridged: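 DMSO serves as negative control and baseline for bidirectional fitting of reporter mRNA changes. HepG2 cells bearing transiently transfected cis-promoter reporters were exposed 24 h; transcripts detected via RT-PCR and capillary electrophoresis.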

Assay [10] in a line: ATG_ISRE_CIS: Attagene CIS-FACTORIAL HepG2 Assay for human Interferon Regulatory Factor 1 (IRF1) binding to an Interferon-Stimulated Response Element (ISRE) (AID 2282948). As to conditions: HepG2 ISRE cis-reporter (Attagene), mRNA transcription readout; actives raise or lower the signal. Put shortly: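 Transfected HepG2 (multiple reporter transcription units, cis elements) dosed 24 h. RNA → oligo(dT) RT → PCR → 6-FAM primer extension → HpaI → CE. DMSO = negative control/baseline.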

The nature of assay [11]: ATG_M_32_CIS: Attagene CIS-FACTORIAL HepG2 Assay for M32 Transcription Factor (Internal Marker) (AID 2282949).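 Also: background control marker of the multiplexed CIS panel rather than a real target.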 To be noted: HepG2 Attagene cis-factorial M32 reporter, mRNA; actives raise or lower the signal. Put shortly: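 Internal background marker read-out: RT-PCR/capillary electrophoresis fluorescence of reporter transcripts from transiently transfected HepG2 cells after 24 h chemical exposure. Activity fitted bidirectionally relative to DMSO negative control.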

Assay [12] can be described thus: ATG_M_06_CIS: Attagene CIS-FACTORIAL HepG2 Assay for M06 Transcription Factor (Internal Marker) (AID 2282950). To be noted: HepG2 Attagene CIS-FACTORIAL M06 internal marker reporter; actives raise or lower the signal. The procedure, abridged:
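Fluorescence-labelled RT-PCR products from cis-promoter reporter units, cut with HpaI and resolved by capillary electrophoresis, give the signal. Cells are human HepG2, dosed for 24 h. Serves as background control, fitted relative to DMSO.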

Assay [13] can be described thus: ATG_MRE_CIS: Attagene CIS-FACTORIAL HepG2 Assay for human Metal Responsive Element (MRE) (AID 2282954). To be noted: HepG2 MRE cis-reporter transcription, Attagene multiplex; actives raise or lower the signal. The procedure, abridged: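 HepG2 cells transiently transfected with multiple cis-element reporter units measure endogenous MTF1-driven transcription. After 24 h compound exposure, reporter mRNA is quantified by RT-PCR with 6-FAM labelling, HpaI digestion and capillary electrophoresis; bidirectional fits versus DMSO.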

Assay [14] concerns the target Paired box protein Pax-6 (Homo sapiens) (UniProt P26367). As to the kind of experiment: ATG_Pax6_CIS: Attagene CIS-FACTORIAL HepG2 Assay for human Paired Box 6 (PAX6) (AID 2282956). To be noted: HepG2 CIS-FACTORIAL PAX6 reporter transcription, RNA readout; actives raise or lower the signal. The procedure, abridged: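 Transient MRTU transfection of HepG2 → compound exposure 24 h → TriZol RNA, oligo(dT) RT → PCR, 6-FAM primer extension, HpaI cut → capillary electrophoresis; activity fitted both directions against DMSO.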

Assay [15] in a line: ATG_PXRE_CIS: Attagene CIS-FACTORIAL HepG2 Assay for human Pregnane X Receptor Element (PXRE) (AID 2282957). To be noted: HepG2 Attagene CIS-FACTORIAL PXRE reporter, mRNA; actives raise or lower the signal. Put shortly: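 HepG2 cells transiently transfected with cis-element-driven multiplexed reporter units; after 24 h chemical exposure, reporter mRNA measured by RT-PCR, 6-FAM labelling, HpaI digestion and capillary electrophoresis. Bidirectional fitting relative to DMSO.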

Assay [16] in a line: ATG_Sox_CIS: Attagene CIS-FACTORIAL HepG2 Assay for human SRY-box transcription factor (SOX) (AID 2282960). To be noted: HepG2 Attagene cis-factorial SOX reporter, mRNA; actives raise or lower the signal. Put shortly:
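Using transiently transfected HepG2 cells, reporter transcription driven by cis elements was assessed 24 h after dosing. Signal was fluorescence of capillary-separated RT-PCR products, with DMSO defining baseline activity.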

Assay [17] addresses Transcription factor Sp1 (Homo sapiens) (UniProt P08047). As to the kind of experiment: ATG_Sp1_CIS: Attagene CIS-FACTORIAL HepG2 Assay for human Specificity Protein 1 (Sp1) (AID 2282961). As to conditions: HepG2 Sp1 cis-reporter transcription, actives raise or lower the signal. The procedure, abridged: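 After transient transfection of HepG2 cells with cis-promoter reporter units and 24 h chemical treatment, reporter transcripts were quantified by RT-PCR and capillary electrophoresis fluorescence. Gain- and loss-of-signal fitted against DMSO.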

Assay [18] is described as follows: ATG_TA_CIS: Attagene CIS-FACTORIAL HepG2 Assay for human TA Basal Promoter (AID 2282964). To be noted: HepG2 Attagene CIS-factorial TA basal promoter reporter; actives raise or lower the signal. The procedure, abridged: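 Multiplexed mRNA reporter assay, HepG2, 24 h. Reporter cDNA amplified, 6-FAM primer-extended, HpaI-cut, CE-sized; DMSO = negative control and baseline.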

Assay [19] can be described thus: ATG_TCF_b_cat_CIS: Attagene CIS-FACTORIAL HepG2 Assay for human T-Cell-Factor with beta-catenin (TCF/b-cat) (AID 2282965). To be noted: HepG2 TCF/beta-catenin cis-reporter transcription, actives raise or lower the signal. Put shortly:
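HepG2 cells transiently transfected with multiple cis-promoter-regulated reporter transcription units, so endogenous transcription factor activity is measured. Reporter mRNA read 24 hours after dosing by RT-PCR, fluorescent labelling and capillary electrophoresis; bidirectional fitting against DMSO.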

Assay [20] is described as follows: ATG_TAL_CIS: Attagene CIS-FACTORIAL HepG2 Assay for human TAL Basal Promoter (AID 2282966).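 Also: background control endpoint measuring basal TAL promoter reporter mRNA not a specific factor.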 As to conditions: HepG2 Attagene cis-factorial TAL promoter reporter; actives raise or lower the signal. The procedure, abridged:
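HepG2 cells transiently transfected with multiplexed cis-promoter reporter units, dosed 24 h. Reporter mRNA quantified by RT-PCR, 6-FAM labelling, HpaI digestion and capillary electrophoresis; TAL basal promoter serves as background control, fitted bidirectionally versus DMSO.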

Active and inactive are the calls of the source. The calls were made as follows: active = hit-call score of the fitted dose curve at least 0.9, where 1 is the maximum; inactive = score below 0.9.

Chain of Paired box protein Pax-6 (Homo sapiens) (P26367 whole entry, looked up): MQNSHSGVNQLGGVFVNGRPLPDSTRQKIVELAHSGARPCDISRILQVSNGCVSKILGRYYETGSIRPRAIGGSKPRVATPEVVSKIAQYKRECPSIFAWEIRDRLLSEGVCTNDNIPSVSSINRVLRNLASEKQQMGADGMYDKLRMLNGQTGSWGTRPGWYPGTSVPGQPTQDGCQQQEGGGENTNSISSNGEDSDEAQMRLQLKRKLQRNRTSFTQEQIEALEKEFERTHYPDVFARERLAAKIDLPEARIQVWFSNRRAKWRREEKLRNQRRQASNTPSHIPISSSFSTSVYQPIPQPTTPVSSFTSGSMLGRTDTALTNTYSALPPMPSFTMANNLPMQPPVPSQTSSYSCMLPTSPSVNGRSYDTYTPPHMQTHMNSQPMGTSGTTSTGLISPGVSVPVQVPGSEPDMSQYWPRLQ
Chain of Transcription factor Sp1 (Homo sapiens) (P08047 whole entry, looked up): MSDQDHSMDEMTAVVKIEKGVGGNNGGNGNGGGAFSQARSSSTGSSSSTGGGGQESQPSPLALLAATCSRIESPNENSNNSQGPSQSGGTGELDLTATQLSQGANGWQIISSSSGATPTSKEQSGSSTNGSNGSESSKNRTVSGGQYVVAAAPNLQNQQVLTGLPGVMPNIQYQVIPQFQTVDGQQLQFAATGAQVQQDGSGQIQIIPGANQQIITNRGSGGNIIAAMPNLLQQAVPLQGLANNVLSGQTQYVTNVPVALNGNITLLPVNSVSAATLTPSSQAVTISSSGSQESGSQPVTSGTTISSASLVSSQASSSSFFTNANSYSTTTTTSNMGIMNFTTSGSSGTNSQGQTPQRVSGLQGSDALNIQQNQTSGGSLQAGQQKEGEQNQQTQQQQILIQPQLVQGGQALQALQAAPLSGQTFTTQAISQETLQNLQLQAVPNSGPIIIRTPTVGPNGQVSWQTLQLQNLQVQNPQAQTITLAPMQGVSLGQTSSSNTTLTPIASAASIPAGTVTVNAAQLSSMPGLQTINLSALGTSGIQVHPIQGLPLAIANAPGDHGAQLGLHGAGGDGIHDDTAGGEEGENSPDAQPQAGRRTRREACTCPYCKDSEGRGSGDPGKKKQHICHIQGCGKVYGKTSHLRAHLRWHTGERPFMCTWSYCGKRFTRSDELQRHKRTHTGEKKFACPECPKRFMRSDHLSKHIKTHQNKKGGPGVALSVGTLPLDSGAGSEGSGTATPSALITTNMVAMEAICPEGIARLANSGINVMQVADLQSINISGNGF
Chain of CCAAT/enhancer-binding protein beta (Homo sapiens) (P17676 whole entry, looked up): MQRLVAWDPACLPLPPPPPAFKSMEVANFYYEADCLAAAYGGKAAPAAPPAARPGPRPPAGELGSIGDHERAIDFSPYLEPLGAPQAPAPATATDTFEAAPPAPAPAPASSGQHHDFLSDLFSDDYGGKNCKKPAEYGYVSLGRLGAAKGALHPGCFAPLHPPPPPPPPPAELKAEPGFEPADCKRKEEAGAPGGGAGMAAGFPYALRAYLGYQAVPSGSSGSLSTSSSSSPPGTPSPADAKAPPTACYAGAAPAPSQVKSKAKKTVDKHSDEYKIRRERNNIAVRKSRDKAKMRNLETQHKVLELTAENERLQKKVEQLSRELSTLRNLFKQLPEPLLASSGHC

As a reminder, the AC50 is the midpoint of the concentration-response curve, whichever way the signal moves. On to `COC(=O)/C=C\C(=O)OC`, for which the result in [1], in assay [2], in [3], in assay [4], in [6] and in assay [7] was inactive. Further, the result in [8], in [9], in [11], in [12], in assay [13] and in assay [14] was inactive. Besides, the call in assay [17], in assay [18] and in [19] was inactive. The AC50 in assay [5] is 28.1 µM (active); in assay [10] it was 45.8 µM (active); in assay [15] it was 6.26 µM (active); in [16], 100 µM (active); in assay [20], 100 µM (active).

On to `CCC(=O)OCc1ccc(OC)cc1`, for which the outcome in [1], in assay [2], in assay [3], in assay [4], in assay [5] and in assay [6] was inactive. The outcome in assay [7], in assay [8], in assay [9], in [10], in [11] and in assay [12] was inactive. For the same compound, the result in [13], in [14], in [16], in [17], in assay [18] and in [19] was inactive. The call in assay [20] was inactive. The AC50 in [15] is 29.7 µM (active).

As for `CC(C)CC(=O)CC(C)CC(C)C` (stereo not given), the outcome in [1], in assay [2], in [3], in assay [4], in assay [5] and in assay [6] was inactive. Further, the outcome in assay [7], in assay [8], in [9], in assay [10], in [11] and in [12] was inactive. Moreover, the compound was classed as inactive in assay [13], in assay [14], in [16], in [17], in assay [18] and in assay [19]. In addition, the result in assay [20] was inactive. In [15], the AC50 was 29.3 µM (active).

With `NC(=O)c1ccc([N+](=O)[O-])cc1Cl`, the call in [1], in [2], in [3], in [4], in assay [5] and in [6] was inactive. In addition, the result in [7], in assay [8], in [9], in [10], in assay [11] and in [12] was inactive. Besides, the compound was called inactive in assay [13], in assay [14], in [15], in assay [16], in assay [17] and in assay [18]. Also, the outcome in [19] and in assay [20] was inactive.

On to `CCCCCCC1CCC(=O)O1` (stereo not given), for which the result in assay [1], in assay [2], in assay [3], in [4], in [5] and in assay [6] was inactive. Further, the outcome in assay [7], in assay [8], in assay [9], in [10], in assay [11] and in assay [12] was inactive. For the same compound, the result in assay [13], in assay [14], in assay [15], in assay [16], in [17] and in assay [18] was inactive. Further, the compound was called inactive in [19] and in [20].

As to `Sc1nc2ccccc2s1`, the result in assay [1], in assay [2], in assay [3], in [4], in [5] and in assay [6] was inactive. In addition, the outcome in assay [7], in assay [8], in [9], in [10], in [11] and in assay [12] was inactive. Also, the call in [13], in [14], in assay [16], in [17], in assay [18] and in assay [19] was inactive. In assay [20], the outcome was inactive. Besides, in assay [15], the AC50 is 80.6 µM (active).

As to `CNC[C@H](O)[C@@H](O)[C@H](O)[C@H](O)CO`, the compound was called inactive in [1], in assay [2], in assay [3], in assay [4], in [5] and in assay [6]. Besides, the result in assay [7], in assay [8], in assay [9], in assay [10], in [11] and in [12] was inactive. The call in assay [13], in assay [14], in assay [16], in assay [17], in [18] and in assay [19] was inactive. The result in assay [20] was inactive. In assay [15], the AC50 is 26 µM (active).

These data come from PubChem BioAssay (EPA / NIEHS).
